Measurements reported in PubChem BioAssay (EPA / NIEHS).
The source made the active and inactive calls. Rule for the calls: active = hit-call score of the fitted dose curve at least 0.9, where 1 is the maximum; inactive = score below 0.9.

What was measured:
[1] = read-out: Macrophage colony-stimulating factor (MCSF), CSF1 (gene 1435); assay: BSK_CASM3C_MCSF: BioMAP Diversity Plus: CASM3C Assay for Macrophage colony-stimulating factor (MCSF) Biomarker Activity (AID 2283044); settings: primary human coronary artery smooth muscle cells; actives raise or lower the signal;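 note: M-CSF protein amount quantified by ELISA after 24 h exposure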
[2] = read-out: Low-density lipoprotein receptor (LDLR), LDLR (gene 3949); assay: BSK_CASM3C_LDLR: BioMAP Diversity Plus: CASM3C Assay for Low-density lipoprotein receptor (LDLR) Biomarker Activity (AID 2283045); settings: primary human coronary artery smooth muscle cells; actives raise or lower the signal;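 note: LDLR protein level on the cell surface quantified by ELISA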
[3] = read-out: Monocyte Chemoattractant Protein-1 (MCP1), CCL2 (gene 6347); assay: BSK_CASM3C_MCP1: BioMAP Diversity Plus: CASM3C Assay for Monocyte Chemoattractant Protein-1 (MCP1) Biomarker Activity (AID 2283046); settings: primary human coronary artery smooth muscle cells; actives raise or lower the signal;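 note: MCP-1 level quantified by ELISA 24 h after dosing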
[4] = BSK_CASM3C_Proliferation: Cell Proliferation Assessment in the BioMAP Diversity Plus: CASM3C Assay (AID 2283047); settings: primary human coronary artery smooth muscle cells;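 note: sulforhodamine B total protein stain as relative cell number at 560 nm; sub-confluent cells exposed 48 h before staining; fitted both ways against DMSO so gain or loss of cell number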
[5] = read-out: Monokine induced gamma interferon (MIG), CXCL9 (gene 4283); assay: BSK_CASM3C_MIG: BioMAP Diversity Plus: CASM3C Assay for Monokine induced gamma interferon (MIG) Biomarker Activity (AID 2283048); settings: primary human coronary artery smooth muscle cells; actives raise or lower the signal;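 note: MIG protein level measured by ELISA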
[6] = read-out: serum amyloid A (SAA), SAA1 (gene 6288); assay: BSK_CASM3C_SAA: BioMAP Diversity Plus: CASM3C Assay for serum amyloid A (SAA) Biomarker Activity (AID 2283049); settings: primary human coronary artery smooth muscle cells; actives raise or lower the signal;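 note: SAA protein level quantified by ELISA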
[7] = BSK_CASM3C_SRB: Viability Assessment in the BioMAP Diversity Plus: CASM3C Assay (AID 2283050); settings: primary human coronary artery smooth muscle cells;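 note: total protein by SRB staining as cytotoxicity measure in parallel cultures; cells exposed to compound for 24 h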
[8] = read-out: Tissue Factor, F3 (gene 2152); assay: BSK_CASM3C_TissueFactor: BioMAP Diversity Plus: CASM3C Assay for Tissue Factor Biomarker Activity (AID 2283052); settings: primary human coronary artery smooth muscle cells; actives raise or lower the signal;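 note: cell surface tissue factor protein level read by ELISA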
[9] = read-out: Interferon-gamma inducible Protein 10 (IP10), CXCL10 (gene 3627); assay: BSK_hDFCGF_IP10: BioMAP Diversity Plus: hDFCGF Assay for Interferon-gamma inducible Protein 10 (IP10) Biomarker Activity (AID 2283053); settings: primary human foreskin fibroblasts; actives raise or lower the signal
In short: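 Primary foreskin fibroblasts, human; 24 h compound exposure; IP-10 by ELISA; bidirectional fit vs DMSO.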

[10] = read-out: Urokinase-type plasminogen activator receptor (uPAR), PLAUR (gene 5329); assay: BSK_CASM3C_uPAR: BioMAP Diversity Plus: CASM3C Assay for Urokinase-type plasminogen activator receptor (uPAR) Biomarker Activity (AID 2283054); settings: primary human coronary artery smooth muscle cells; actives raise or lower the signal;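 note: cell-surface uPAR protein level quantified by ELISA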
[11] = read-out: Vascular cell adhesion molecule 1 (VCAM1), VCAM1 (gene 7412); assay: BSK_CASM3C_VCAM1: BioMAP Diversity Plus: CASM3C Assay for Vascular cell adhesion molecule 1 (VCAM1) Biomarker Activity (AID 2283055); settings: primary human coronary artery smooth muscle cells; actives raise or lower the signal;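 note: VCAM-1 protein level quantified by ELISA on the cells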
[12] = read-out: Collagen III, COL3A1 (gene 1281); assay: BSK_hDFCGF_CollagenIII: BioMAP Diversity Plus: hDFCGF Assay for Collagen III Biomarker Activity (AID 2283056); settings: primary human foreskin fibroblasts; actives raise or lower the signal
In short: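 Human foreskin primary fibroblasts were exposed to test chemicals for 24 h, after which collagen III was quantified by ELISA. Activity was fitted bidirectionally against DMSO as negative control and baseline.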

[13] = read-out: Epidermal growth factor receptor (EGFR), EGFR (gene 1956); assay: BSK_hDFCGF_EGFR: BioMAP Diversity Plus: hDFCGF Assay for Epidermal growth factor receptor (EGFR) Biomarker Activity (AID 2283057); settings: primary human foreskin fibroblasts; actives raise or lower the signal
In short: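 hDFCGF system, primary human foreskin fibroblasts; compound 24 h; EGFR measured by ELISA; DMSO = negative control/baseline; bidirectional fitting.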

[14] = read-out: Interleukin-8 (IL8), CXCL8 (gene 3576); assay: BSK_hDFCGF_IL8: BioMAP Diversity Plus: hDFCGF Assay for Interleukin-8 (IL8) Biomarker Activity (AID 2283058); settings: primary human foreskin fibroblasts; actives raise or lower the signal
In short: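 hDFCGF human dermal fibroblasts; 24 h chemical exposure; IL-8 by ELISA; bidirectional curve fit vs DMSO baseline; gain or loss of signal scored.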

[15] = BSK_hDFCGF_Proliferation: Cell Proliferation Assessment in the BioMAP Diversity Plus: hDFCGF Assay (AID 2283059); settings: primary human foreskin fibroblasts;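 note: curves fitted for both rise and fall of signal versus DMSO baseline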
In short: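 Steps: dose primary human dermal fibroblasts (foreskin); […] fix in 10% TCA; stain with 0.1% SRB; read 560 nm; fit gain or loss of signal against DMSO.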

[16] = read-out: Macrophage colony-stimulating factor (MCSF), CSF1 (gene 1435); assay: BSK_hDFCGF_MCSF: BioMAP Diversity Plus: hDFCGF Assay for Macrophage colony-stimulating factor (MCSF) Biomarker Activity (AID 2283060); settings: primary human foreskin fibroblasts; actives raise or lower the signal
In short: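 Human foreskin primary fibroblasts were treated with test chemical for 24 h, and M-CSF was then measured by ELISA. Data were fitted bidirectionally against DMSO as the negative control and activity baseline.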

[17] = BSK_hDFCGF_SRB: Viability Assessment in the BioMAP Diversity Plus: hDFCGF Assay (AID 2283061); settings: primary human foreskin fibroblasts;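 note: cells exposed to compound for 24 h before the read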
In short: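 Human foreskin primary fibroblasts were treated with compound and assessed 24 h after dosing. Total protein was measured by sulforhodamine B staining (0.1% SRB after 10% TCA fixation, 560 nm read) as a cytotoxicity marker, with bidirectional fitting against DMSO baseline.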

[18] = read-out: TIMP metallopeptidase inhibitor 1 (TIMP1), TIMP1 (gene 7076); assay: BSK_hDFCGF_TIMP1: BioMAP Diversity Plus: hDFCGF Assay for TIMP metallopeptidase inhibitor 1 (TIMP1) Biomarker Activity (AID 2283062); settings: primary human foreskin fibroblasts; actives raise or lower the signal
In short: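 Primary human foreskin fibroblasts in the hDFCGF system were dosed with compound for 24 h, then TIMP-1 was measured by ELISA. Activity was fitted bidirectionally relative to DMSO control; parallel SRB staining assessed cytotoxicity.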

[19] = read-out: Monokine induced gamma interferon (MIG), CXCL9 (gene 4283); assay: BSK_hDFCGF_MIG: BioMAP Diversity Plus: hDFCGF Assay for Monokine induced gamma interferon (MIG) Biomarker Activity (AID 2283063); settings: primary human foreskin fibroblasts; actives raise or lower the signal
In short: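 ELISA read-out of MIG from primary human dermal fibroblasts 24 h post-dosing. Gain or loss of signal fitted bidirectionally, DMSO as baseline.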

[20] = read-out: Thrombomodulin, THBD (gene 7056); assay: BSK_CASM3C_Thrombomodulin: BioMAP Diversity Plus: CASM3C Assay for Thrombomodulin Biomarker Activity (AID 2283051); settings: primary human coronary artery smooth muscle cells; actives raise or lower the signal;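 note: thrombomodulin protein level measured by ELISA 24 h after dosing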

In the case of Oc1cc(Cl)c(Cl)cc1Cl, the outcome [1] is reported as “inactive”, the outcome [2] is reported as “inactive” and the outcome [3] is reported as “inactive”. For the same compound, the AC50 [4] was 30.8 µM (active), the outcome [5] was “inactive” and the outcome [6] was “inactive”. For the same compound, the outcome [7] was “inactive”, the outcome [8] was “inactive” and the AC50 [9] was 20 µM (active). The outcome [10] was “inactive”, the outcome [11] was “inactive” and the AC50 [12] was 27.7 µM (active). The outcome [13] was “inactive”, the outcome [14] was “inactive” and the AC50 [15] was 15.2 µM (active). The outcome [16] was “inactive”, the AC50 [17] was 31.8 µM (active) and the outcome [18] was “inactive”. The outcome [19] was “inactive”.

With O=C(Cc1ccccc1)OCCc1ccccc1 the outcome [1] was “inactive”, the outcome [2] was “inactive” and the outcome [3] was “inactive”. The outcome [4] was “inactive”, the outcome [5] was “inactive” and the outcome [6] was “inactive”. The outcome [7] was “inactive”, the outcome [20] was “inactive” and the outcome [8] was “inactive”. For the same compound, the outcome [9] was “inactive”, the outcome [10] was “inactive” and the outcome [11] was “inactive”. The outcome [12] was “inactive”, the outcome [13] was “inactive” and the outcome [14] was “inactive”. The outcome [15] was “inactive”, the outcome [16] was “inactive” and the outcome [17] was “inactive”. For the same compound, the outcome [18] was “inactive” and the outcome [19] was “inactive”.

For OCCCCO, the outcome [1] was “inactive”, the outcome [2] was “inactive” and the outcome [3] was “inactive”. For the same compound, the outcome [4] was “inactive”, the outcome [5] was “inactive” and the outcome [6] was “inactive”. For the same compound, the outcome [7] was “inactive”, the outcome [20] was “inactive” and the outcome [8] was “inactive”. The outcome [9] was “inactive”, the outcome [10] was “inactive” and the outcome [11] was “inactive”. For the same compound, the outcome [12] was “inactive”, the outcome [13] was “inactive” and the outcome [14] was “inactive”. The outcome [15] was “inactive”, the outcome [16] was “inactive” and the outcome [17] was “inactive”. For the same compound, the outcome [18] was “inactive” and the outcome [19] was “inactive”.

In the case of O=C(CCl)NCO, the outcome [1] is reported as “inactive”, the outcome [2] is reported as “inactive” and the outcome [3] is reported as “inactive”. For the same compound, the outcome [4] was “inactive”, the outcome [5] was “inactive” and the outcome [6] was “inactive”. The outcome [7] was “inactive”, the outcome [20] was “inactive” and the outcome [8] was “inactive”. For the same compound, the outcome [9] was “inactive”, the outcome [10] was “inactive” and the outcome [11] was “inactive”. The outcome [12] was “inactive”, the outcome [13] was “inactive” and the outcome [14] was “inactive”. For the same compound, the outcome [15] was “inactive”, the outcome [16] was “inactive” and the outcome [18] was “inactive”. For the same compound, the outcome [19] was “inactive”.

For O=C(O)COc1cc(Cl)c(Cl)cc1Cl, the outcome [1] was “inactive”, the outcome [2] was “inactive” and the outcome [3] was “inactive”. The outcome [4] was “inactive”, the outcome [5] was “inactive” and the outcome [6] was “inactive”. For the same compound, the outcome [7] was “inactive”, the outcome [20] was “inactive” and the AC50 [8] was 5.98 µM (active). The outcome [9] was “inactive”, the outcome [10] was “inactive” and the outcome [11] was “inactive”. For the same compound, the outcome [12] was “inactive”, the outcome [13] was “inactive” and the outcome [14] was “inactive”. The outcome [15] was “inactive”, the outcome [16] was “inactive” and the outcome [17] was “inactive”. The outcome [18] was “inactive” and the outcome [19] was “inactive”.

For Cc1ccccc1OP(=O)(Oc1ccccc1)Oc1ccccc1, the outcome [1] was “inactive”, the outcome [2] was “inactive” and the outcome [3] was “inactive”. The outcome [4] was “inactive”, the outcome [5] was “inactive” and the outcome [6] was “inactive”. The AC50 [7] was 8.32 µM (active), the outcome [20] was “inactive” and the outcome [8] was “inactive”. For the same compound, the AC50 [9] was 19 µM (active), the outcome [10] was “inactive” and the outcome [11] was “inactive”. The AC50 [12] was 2.84 µM (active), the outcome [13] was “inactive” and the outcome [14] was “inactive”. For the same compound, the AC50 [15] was 20 µM (active), the AC50 [16] was 10.5 µM (active) and the AC50 [17] was 29.2 µM (active). The AC50 [18] was 14.5 µM (active) and the AC50 [19] was 20 µM (active).

In the case of Cc1cc(Cl)ccc1OC(C)C(=O)O (stereo not drawn), the outcome [1] is reported as “inactive”, the outcome [2] is reported as “inactive” and the outcome [3] is reported as “inactive”. For the same compound, the outcome [4] was “inactive”, the outcome [5] was “inactive” and the outcome [6] was “inactive”. For the same compound, the outcome [7] was “inactive”, the outcome [20] was “inactive” and the outcome [8] was “inactive”. The outcome [9] was “inactive”, the outcome [10] was “inactive” and the outcome [11] was “inactive”. The outcome [12] was “inactive”, the outcome [13] was “inactive” and the outcome [14] was “inactive”. The outcome [15] was “inactive”, the outcome [16] was “inactive” and the outcome [17] was “inactive”. The outcome [18] was “inactive” and the outcome [19] was “inactive”.
